97 compounds from PubChem BioAssay AID1376 (SRMLSC, 2008) can be followed below.

By inhibition is commonly meant the drop in the measured response relative to a control, in per cent.

The campaign covered roughly 220,000 compounds. About 530 (0.24%) were called active. The entries come from a sample that favours actives as a whole. Potency and affinity values are given separately. Values without a mark were called inactive. No stated cut-off is given here; in the data, active means inhibition above about 13%; inconclusive means no clear call, values can overlap the other calls; inactive means below that.

In this experiment the target is Bifunctional protein GlmU (Mycobacterium tuberculosis (strain ATCC 25618 / H37Rv)) (UniProt P9WMN3). The experiment is described as follows: inhibition of mycobacterial GlmU enzyme – biochemical, glucosamine-1-phosphate acetyltransferase (AID 1376).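 Further: 0% = complete reaction with vehicle and 100% = reaction without substrate.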 As to conditions: M. tuberculosis GlmU acetyltransferase enzyme assay; hits give high values;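 tested at 30 µM in the primary screen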.
Bifunctional protein GlmU (Mycobacterium tuberculosis (strain ATCC 25618 / H37Rv)), sequence (P9WMN3 whole entry, looked up): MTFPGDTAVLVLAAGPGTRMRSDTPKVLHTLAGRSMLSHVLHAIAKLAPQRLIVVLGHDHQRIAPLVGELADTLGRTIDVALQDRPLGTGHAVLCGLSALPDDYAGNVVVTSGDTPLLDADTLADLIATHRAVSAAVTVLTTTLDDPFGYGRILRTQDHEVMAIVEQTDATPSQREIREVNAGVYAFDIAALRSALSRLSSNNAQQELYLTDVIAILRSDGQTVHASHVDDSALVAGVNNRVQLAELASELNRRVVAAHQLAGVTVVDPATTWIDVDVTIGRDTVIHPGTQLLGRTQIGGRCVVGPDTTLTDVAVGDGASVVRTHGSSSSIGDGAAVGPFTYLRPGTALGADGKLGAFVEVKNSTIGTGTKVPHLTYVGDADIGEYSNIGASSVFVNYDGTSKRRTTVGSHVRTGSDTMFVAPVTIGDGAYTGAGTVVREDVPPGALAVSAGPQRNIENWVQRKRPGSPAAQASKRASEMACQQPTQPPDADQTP
Turning to `CC(=O)NC1=NC(=O)/C(=C/c2cc(C)n(-c3ccc(NC(C)=O)cc3)c2C)S1`, the inhibition was 3.45%.
Next, `COc1ccc(OCCC(=O)OCc2c(C)noc2C)cc1`: 3.9%; `O=C(Nc1ccccc1F)C1CCN(C(=O)Cc2ccccc2)CC1`: 15% (active).
Then `CC1=Nc2ccccc2/C1=C/c1c(N)n2c(S(=O)(=O)C(C)C)nsc2nc1=O`, with 6.27%.
Next, `CN1C(=O)NC(=O)/C(=C/c2ccc([N+](=O)[O-])s2)C1=O`: -1.9%; `CCOc1cccc(CNCc2ccc(C(=O)O)cc2)c1`: -1.27%; `COc1ccc(-c2noc(CSc3nc(-c4ccccc4)cc(=O)[nH]3)n2)cc1OC`: 2.31%.
As for `CC(=O)c1cccc(NC(=O)N2CCC(c3nnc(SCC(N)=O)n3C)CC2)c1`, the inhibition is 12.8% (active).
Next, `CN(CC(=O)NCCc1ccc(Cl)cc1)S(=O)(=O)c1ccc2c(c1)c(=O)n(C)c(=O)n2C`: -0.75%; `CCN(CC)S(=O)(=O)c1ccc(NC(=O)COC(=O)c2ccc(-n3nc(C)cc3C)cc2)cc1`: 2.95%.
In the case of `C=C(C)C(=O)Nc1cccc(C2=NOC3(C2)C[C@@H](C(N)=O)N(C(=O)CC(c2ccccc2)c2ccccc2)C3)c1` (some centres not stated), the inhibition is 14.4% (active).
Then `Cc1cc(C)n(-c2nc(C)nc(NCc3ccccc3)n2)n1`, with -4.13%.
Next, `CCC(=O)OCCNc1cc(Sc2nccn2C)c2nonc2c1[N+](=O)[O-]`: 12.7%; `Cc1nc(Nc2ccccc2)sc1C(=O)Nc1ccccc1`: 2.24%.
As for `N#Cc1ccc(N=c2ssnc2Cl)cc1`, the inhibition was 18.4%.
Next, `C/C=C/C(=O)N1CC2(CC(c3cccc(NC(=O)/C(C)=C/C)c3)=NO2)C[C@H]1C(N)=O` (some centres not stated): 3.31%.
As to `CCOc1ccc(N2C(=O)C3C(c4ccccc4)=NN(c4ccccc4)C3C2=O)cc1` (configuration not stated), the inhibition is 4.13%.
As for `CC(=O)Nc1ccc(Nc2nc(C)c([N+](=O)[O-])c(Nc3ccc(NC(C)=O)cc3)n2)cc1`, the inhibition was -3.57%.
Next, `CC1(C)CC(=O)C=C(NNC(=O)c2cccnc2)C1`: -2.32%; `COc1ccc(F)cc1S(=O)(=O)Nc1ccc2c(c1)OCCO2`: 2.41%.
For `CC(c1ccccc1)N1CC(C(=O)N2CCN(c3ccccc3)CC2)CC1=O` (configuration not stated), the inhibition was -1.56%.
Next, `CN(Cc1ccncc1)C1CC(=O)N(c2ccc(F)cc2)C1=O` (configuration not stated): 5.02%.
Next, `O=C(O)C(c1ccccc1)c1ccccc1`: 4.26%; `COc1ccc(-c2ccc(OC)cc2C(=O)O)cc1`: 14.9% (active); `Cc1ccc([N+](=O)[O-])cc1S(=O)(=O)Nc1ccccn1`: 12.5%.
In the case of `Cc1ccc(N/C=C/C(=O)c2cccs2)cc1C`, the inhibition is -3.05%.
Then `CC1(C(=O)OCC(=O)Nc2ccc3ccccc3c2)CC1(Cl)Cl` (configuration not stated), with 0.98%; and `O=C(CSC1CN(C(c2ccccc2)c2ccccc2)C1)N/N=C/c1ccccc1`, with 1.05%; and `O=C(O)c1ccccc1SCc1cn2cc(Br)ccc2n1`, with 0.7%.
Next, `COc1cccc(/C=N/n2c(-c3ccco3)nc3ccccc3c2=O)c1`: 12.8% (active); `CCN1CCN(C(=O)NCc2ccccc2)CC1`: -0.69%.
Next, `CCNC1=C(Cl)C(=O)c2ccccc2C1=O`: -3.8%; `COc1ccc(OCCC(=O)OCC(=O)NCCC2=CCCCC2)cc1`: -0.76%; `Cc1ccc(-c2cc(O)cc3sc(=O)oc23)cc1C`: -5.89%.
In the case of `CCOC(=O)c1nnn(-c2nc(OC)nc(N3CCCCC3)n2)c1-c1ccccc1`, the inhibition is 1.53%.
Take `OC(COc1ccc(Br)cc1)CN1CCOCC1` (configuration not stated): the inhibition is -1.6%.
For `Cc1ccc(C)c(N2C(=N)S/C(=C\c3ccc(-c4ccccc4C(=O)O)o3)C2=O)c1`, the inhibition was 13.1% (active).
Next, `Cc1cccc(N2C(=O)C(O)=C(C(=O)c3cccs3)C2c2ccc(Cl)cc2)n1` (configuration not stated): 3.09%.
Regarding `N=C1/C(=C\c2ccc(-c3cccc(Cl)c3)o2)C(=O)N=C2SC=C(c3ccccc3)N12`, the inhibition was -2.27%.
Take `Cc1cc(/C=N/Nc2ccc([N+](=O)[O-])cn2)c(C)n1-c1ccccc1`: the inhibition was -0.82%.
In the case of `O=c1c(Br)c(N2CCOCC2)cnn1-c1ccccc1`, the inhibition was -4.84%.
Next, `O=C(NCc1cccs1)c1cc2c(s1)CCCC2`: 0.13%; `CCCCN(CC)CCNC(=O)CN(C)S(=O)(=O)c1ccc2c(c1)c(=O)n(C)c(=O)n2C`: 20.9% (active); `CN(CC(=O)Nc1cccc(F)c1)C(=O)CCCc1cccs1`: -1.08%.
Then `CCOc1ccc(N=Nc2c(=O)[nH]n3c(=O)c4c([nH]c23)CCCC4)cc1`, with 4.96%; and `C=CCN(CC=C)C(=O)Nc1cc(Cl)ccc1OC`, with 6.87%; and `CC(=O)Nc1ccc(S(=O)(=O)Nc2nc3ccc(C)cc3s2)cc1`, with 13.2% (active).
Then `CCN(CC)C(=S)SCC(=O)c1ccccc1`, with 2.19%.
With `CCCC(=O)OCCNc1cc(Sc2nc3ccccc3[nH]2)c2nonc2c1[N+](=O)[O-]`, the inhibition was 9.67%.
Take `NS(=O)(=O)c1ccc(CCNC(=O)CCCC2=NS(=O)(=O)c3ccccc3N2)cc1`: the inhibition is 2.45%.
Next, `O=C1S/C(=C\c2ccc(Cl)cc2)C(=O)N1CCn1cnnn1`: -3.11%; `O=C1[C@H]2C(c3ccccc3)=NN(c3ccccc3)[C@H]2C(=O)N1c1ccccc1`: 14.2% (active); `Cc1ccccc1-c1nnc(SCC#N)o1`: 5.25%.
Next, `O=c1c2ccccc2nc(N2CCCC2)n1-c1ccc(Cl)cc1`: 3.51%; `COc1ccc(/C=N/NC(=O)c2ccccc2O)cc1Cn1cc([N+](=O)[O-])cn1`: -1.22%; `O=C(c1coc(=O)c(Br)c1)N1CCC(C(O)(c2ccccc2)c2ccccc2)CC1`: -1.06%.
Next, `O=C(NCc1ccco1)c1cccc(-c2nnc(-c3ccccc3)o2)c1`: -0.42%; `Cc1ccccc1NS(=O)(=O)c1ccc2c(c1)NC(=O)CO2`: 13.3% (active).
Regarding `O=C(CNC(=O)c1ccc2c(c1)OCCO2)N/N=C/c1ccco1`, the inhibition was -1.55%.
Next, `CC(=O)c1ccc(C)cc1OC(=O)c1cccc(F)c1`: 3.37%.
Next, `O=C(O)COc1ccc(NC(=O)c2cccs2)cc1`: -5.47%; `Cc1cc(C)c(C#N)c(SCC(=O)c2ccc(Cl)cc2Cl)n1`: 14.2% (active).
Then `Cc1ccc(N(CC(=O)NCCSCc2ccco2)S(=O)(=O)c2ccc(C)cc2)cc1`, with -1.27%.
For `Cn1cccc1/C=C1\C(=O)NC(=O)N(Cc2ccccc2)C1=O`, the inhibition was 13.2% (active).
Then `Cn1nnc(CC[N+](C)(C)C)n1`, with -0.54%.
Next, `CCCCCCOC(=O)CCc1c(C)nc(N)[nH]c1=O`: 1.43%; `CC1(C)NC(=O)N(CCOCCOc2c(Cl)cc(Cl)cc2Cl)C1=O`: 2.47%; `Cc1cc(=O)oc2cc(OCC#N)ccc12`: -3.06%.
Then `CCOC(=O)c1nc(NCc2ccccc2C)c2ccccc2n1`, with -3.26%; and `O=C1c2ccccc2C(=O)N1OCc1ccc(Cl)cc1`, with -2.04%; and `Cc1ccc(-c2nc(C)sc2CC(=O)Nc2nnc(C)s2)cc1`, with -1.22%.
On to `Cc1nc(S/C(=C/c2ccc(-c3ccc(C(=O)O)cc3)o2)C(=O)O)n[nH]1`, for which the inhibition was 11.3%.
As to `CC(C(=O)NN)n1nnc(N2CCOCC2)n1` (configuration not stated), the inhibition is -4.73%.
Next, `O=C(O)CCCN1C(=O)/C(=C/C=C/c2ccco2)SC1=S`: 5.29%; `COCCCNc1nc2nonc2nc1N1CCN(C2CCCC2)CC1`: -4.2%; `Cc1noc(NS(=O)(=O)c2ccc(N/C=C/C(=O)c3ccc(F)cc3)cc2)c1C`: 3.6%.
Next, `COc1ccc(OCc2n[nH]c(=S)o2)cc1`: 2.56%.
With `CCC(=O)NC1CCN(C(=S)NC)CC1`, the inhibition is -4.03%.
Then `Cc1cc(=O)n2[nH]c(=O)c(N=Nc3ccccc3)c2[nH]1`, with 4.01%.
Next, `Cc1nc(NC(=O)COc2ccccc2)sc1C(=O)Nc1ccccc1`: 6.13%.
Then `C=CCN1C(=O)/C(=C/c2ccc(OC(C)=O)c(OCC)c2[N+](=O)[O-])SC1=S`, with -0.95%; and `Cc1oc2c(O)c(O)ccc2c(=O)c1-c1cnn(-c2ccccc2)c1`, with 15% (active); and `O=C(Cn1nc(-c2ccccc2)c2ccccc2c1=O)Nc1cccc(O)c1`, with 3.9%.
In the case of `COC(=O)Cc1ccc(NC(=S)NCCCO)cc1`, the inhibition is 13.5% (active).
Next, `CC/C(=N/NS(=O)(=O)c1ccc(Cl)cc1)c1ccc(O)cc1`: 2.54%.
Then `Cc1ccc(C(C)C)c(OCC(=O)c2c(O)c3ccccc3oc2=O)c1`, with 4.14%; and `CCN(CC)CCC(C)OC(c1ccccc1)c1ccccc1` (configuration not stated), with -5.59%.
Then `Cc1ccc(OCc2ccc(C(=O)Nc3nc4ccccc4n3C)o2)c([N+](=O)[O-])c1`, with 2.65%; and `CC(=O)Nc1ccc2nc(NS(=O)(=O)c3ccc(C)cc3)sc2c1`, with 3.98%.
Regarding `N#Cc1cccc(C#N)c1N1CCC(C#N)CC1`, the inhibition is -4.3%.
Then `COc1ccc(C(=O)Cc2ccc(OC)c(OC)c2)cc1`, with 0.95%; and `CCC(C)(NC(=O)c1ccccn1)C(=O)NC1CCCC1` (configuration not stated), with -1.49%; and `Cc1c(F)cccc1NS(=O)(=O)c1ccc2c(c1)NC(=O)CO2`, with -2.89%.
Then `Cc1ccc(S(=O)(=O)NC2OC(=O)C(Cl)=C2Cl)cc1` (configuration not stated), with 13.1% (active); and `O=C(Nc1ccccc1Br)C1CCN(C(=O)Cc2ccccc2)CC1`, with -6.58%.
Next, `NCCN1CCN(CCN)CC1`: -1.39%; `CC(=O)N1CCCSC1=Nc1ccccc1`: 1.84%.
